Laboratory results: paper PMC11006913
Numbering of substitutions follows the chain as printed.

Experiments:
Test in all cases: PBM; 200 nM protein, PBS
Conditions in all cases: dsDNA, one strand shown
SIX6 [1] = target: T1, SIX6 (Homo sapiens, UniProt O95475 114-200, L167I)
T1 sequence: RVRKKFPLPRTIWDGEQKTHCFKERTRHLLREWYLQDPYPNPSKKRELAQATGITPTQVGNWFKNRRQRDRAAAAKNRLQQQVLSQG

SIX6 [2] = target: T2, SIX6 (Homo sapiens, UniProt O95475 114-200, L143V)
T2 sequence: T1 sequence with L30V, I54L

SIX6 [3] = target: T3, SIX6 (Homo sapiens, UniProt O95475 114-200, H141N)
T3 sequence: T1 sequence with H28N, I54L

SIX6 [4] = target: T4, SIX6 (Homo sapiens, UniProt O95475 114-200, T165P)
T4 sequence: T1 sequence with T52P, I54L

SIX6 [5] = target: T5, SIX6 (Homo sapiens, UniProt O95475 114-200, L143I)
T5 sequence: T1 sequence with L30I, I54L

SIX6 [6] = target: T6, SIX6 (Homo sapiens, UniProt O95475 114-200, T165G)
T6 sequence: T1 sequence with T52G, I54L

SIX6 [7] = target: T7, SIX6 (Homo sapiens, UniProt O95475 114-200, T139Q)
T7 sequence: T1 sequence with T26Q, I54L

SIX6 [8] = target: T8, SIX6 (Homo sapiens, UniProt O95475 114-200, T165A)
T8 sequence: T1 sequence with T52A, I54L

SIX6 [9] = target: T9, SIX6 (Homo sapiens, UniProt O95475 114-200, L167V)
T9 sequence: T1 sequence with I54V

SIX6 [10] = target: T10, SIX6 (Homo sapiens, UniProt O95475 114-200)
T10 sequence: T1 sequence with I54L

SIX6 [11] = target: T11, SIX6 (Homo sapiens, UniProt O95475 114-200, T165I)
T11 sequence: T1 sequence with T52I, I54L

SIX6 [12] = target: T12, SIX6 (Homo sapiens, UniProt O95475 114-200, L167M)
T12 sequence: T1 sequence with I54M

SIX6 [13] = target: T13, SIX6 (Homo sapiens, UniProt O95475 114-200, L143M)
T13 sequence: T1 sequence with L30M, I54L

ACGATAGT
binding signal (SIX6 [1]): 10.4 upbm affinity estimate (log intensity, higher = more binding, comparable within an allelic series) | binding signal (SIX6 [2]): 10 upbm affinity estimate (log intensity, higher = more binding, comparable within an allelic series) | binding signal (SIX6 [3]): 10.4 upbm affinity estimate (log intensity, higher = more binding, comparable within an allelic series) | binding signal (SIX6 [4]): 9.75 upbm affinity estimate (log intensity, higher = more binding, comparable within an allelic series) | binding signal (SIX6 [5]): 10 upbm affinity estimate (log intensity, higher = more binding, comparable within an allelic series) | binding signal (SIX6 [6]): 10.5 upbm affinity estimate (log intensity, higher = more binding, comparable within an allelic series) | binding signal (SIX6 [7]): 10.6 upbm affinity estimate (log intensity, higher = more binding, comparable within an allelic series) | binding signal (SIX6 [8]): 10.4 upbm affinity estimate (log intensity, higher = more binding, comparable within an allelic series) | binding signal (SIX6 [9]): 10.3 upbm affinity estimate (log intensity, higher = more binding, comparable within an allelic series) | binding signal (SIX6 [10]): 10.4 upbm affinity estimate (log intensity, higher = more binding, comparable within an allelic series) | binding signal (SIX6 [11]): 10.3 upbm affinity estimate (log intensity, higher = more binding, comparable within an allelic series)

CAGCTGGC
binding signal (SIX6 [1]): 8.7 upbm affinity estimate (log intensity, higher = more binding, comparable within an allelic series) | binding signal (SIX6 [2]): 8.78 upbm affinity estimate (log intensity, higher = more binding, comparable within an allelic series) | binding signal (SIX6 [3]): 8.72 upbm affinity estimate (log intensity, higher = more binding, comparable within an allelic series) | binding signal (SIX6 [4]): 8.91 upbm affinity estimate (log intensity, higher = more binding, comparable within an allelic series) | binding signal (SIX6 [12]): 8.72 upbm affinity estimate (log intensity, higher = more binding, comparable within an allelic series) | binding signal (SIX6 [13]): 8.61 upbm affinity estimate (log intensity, higher = more binding, comparable within an allelic series) | binding signal (SIX6 [5]): 8.88 upbm affinity estimate (log intensity, higher = more binding, comparable within an allelic series) | binding signal (SIX6 [6]): 8.8 upbm affinity estimate (log intensity, higher = more binding, comparable within an allelic series) | binding signal (SIX6 [7]): 8.91 upbm affinity estimate (log intensity, higher = more binding, comparable within an allelic series) | binding signal (SIX6 [8]): 8.79 upbm affinity estimate (log intensity, higher = more binding, comparable within an allelic series) | binding signal (SIX6 [9]): 8.84 upbm affinity estimate (log intensity, higher = more binding, comparable within an allelic series) | binding signal (SIX6 [10]): 8.73 upbm affinity estimate (log intensity, higher = more binding, comparable within an allelic series) | binding signal (SIX6 [11]): 8.69 upbm affinity estimate (log intensity, higher = more binding, comparable within an allelic series)

CAGCCCCG
binding signal (SIX6 [1]): 8.86 upbm affinity estimate (log intensity, higher = more binding, comparable within an allelic series) | binding signal (SIX6 [2]): 8.79 upbm affinity estimate (log intensity, higher = more binding, comparable within an allelic series) | binding signal (SIX6 [3]): 8.86 upbm affinity estimate (log intensity, higher = more binding, comparable within an allelic series) | binding signal (SIX6 [4]): 8.88 upbm affinity estimate (log intensity, higher = more binding, comparable within an allelic series) | binding signal (SIX6 [12]): 8.84 upbm affinity estimate (log intensity, higher = more binding, comparable within an allelic series) | binding signal (SIX6 [13]): 8.78 upbm affinity estimate (log intensity, higher = more binding, comparable within an allelic series) | binding signal (SIX6 [5]): 8.82 upbm affinity estimate (log intensity, higher = more binding, comparable within an allelic series) | binding signal (SIX6 [6]): 8.82 upbm affinity estimate (log intensity, higher = more binding, comparable within an allelic series) | binding signal (SIX6 [7]): 8.98 upbm affinity estimate (log intensity, higher = more binding, comparable within an allelic series) | binding signal (SIX6 [8]): 8.8 upbm affinity estimate (log intensity, higher = more binding, comparable within an allelic series) | binding signal (SIX6 [9]): 8.86 upbm affinity estimate (log intensity, higher = more binding, comparable within an allelic series) | binding signal (SIX6 [10]): 8.8 upbm affinity estimate (log intensity, higher = more binding, comparable within an allelic series) | binding signal (SIX6 [11]): 8.81 upbm affinity estimate (log intensity, higher = more binding, comparable within an allelic series)

CTATATCA
binding signal (SIX6 [1]): 11.2 upbm affinity estimate (log intensity, higher = more binding, comparable within an allelic series) | binding signal (SIX6 [2]): 10.4 upbm affinity estimate (log intensity, higher = more binding, comparable within an allelic series) | binding signal (SIX6 [3]): 11.2 upbm affinity estimate (log intensity, higher = more binding, comparable within an allelic series) | binding signal (SIX6 [4]): 9.95 upbm affinity estimate (log intensity, higher = more binding, comparable within an allelic series) | binding signal (SIX6 [12]): 10.7 upbm affinity estimate (log intensity, higher = more binding, comparable within an allelic series) | binding signal (SIX6 [13]): 11 upbm affinity estimate (log intensity, higher = more binding, comparable within an allelic series) | binding signal (SIX6 [5]): 10.4 upbm affinity estimate (log intensity, higher = more binding, comparable within an allelic series) | binding signal (SIX6 [6]): 11.1 upbm affinity estimate (log intensity, higher = more binding, comparable within an allelic series) | binding signal (SIX6 [7]): 11.1 upbm affinity estimate (log intensity, higher = more binding, comparable within an allelic series) | binding signal (SIX6 [8]): 11 upbm affinity estimate (log intensity, higher = more binding, comparable within an allelic series) | binding signal (SIX6 [9]): 10.9 upbm affinity estimate (log intensity, higher = more binding, comparable within an allelic series) | binding signal (SIX6 [10]): 10.9 upbm affinity estimate (log intensity, higher = more binding, comparable within an allelic series) | binding signal (SIX6 [11]): 11.1 upbm affinity estimate (log intensity, higher = more binding, comparable within an allelic series)

GCGTATCA
binding signal (SIX6 [1]): 11.3 upbm affinity estimate (log intensity, higher = more binding, comparable within an allelic series) | binding signal (SIX6 [2]): 10.2 upbm affinity estimate (log intensity, higher = more binding, comparable within an allelic series) | binding signal (SIX6 [3]): 11.1 upbm affinity estimate (log intensity, higher = more binding, comparable within an allelic series) | binding signal (SIX6 [4]): 9.54 upbm affinity estimate (log intensity, higher = more binding, comparable within an allelic series) | binding signal (SIX6 [12]): 10.5 upbm affinity estimate (log intensity, higher = more binding, comparable within an allelic series) | binding signal (SIX6 [13]): 11.2 upbm affinity estimate (log intensity, higher = more binding, comparable within an allelic series) | binding signal (SIX6 [5]): 10.3 upbm affinity estimate (log intensity, higher = more binding, comparable within an allelic series) | binding signal (SIX6 [6]): 11.3 upbm affinity estimate (log intensity, higher = more binding, comparable within an allelic series) | binding signal (SIX6 [7]): 11.2 upbm affinity estimate (log intensity, higher = more binding, comparable within an allelic series) | binding signal (SIX6 [8]): 11.3 upbm affinity estimate (log intensity, higher = more binding, comparable within an allelic series) | binding signal (SIX6 [9]): 10.9 upbm affinity estimate (log intensity, higher = more binding, comparable within an allelic series) | binding signal (SIX6 [10]): 11.1 upbm affinity estimate (log intensity, higher = more binding, comparable within an allelic series) | binding signal (SIX6 [11]): 11.1 upbm affinity estimate (log intensity, higher = more binding, comparable within an allelic series)
